The record followed here is the supplement of paper PMC3545927.

The list shows a part of the results. How many sequences the whole screen found active is unknown.

The target of this assay is furin, P09958. Nature of the assay: furin cleavage Z-score vs untreated control; higher = more cleavage, active = 3.5 or more, inactive = 1 or less, 8 variable residues between constant flanks. In short, it runs like this:
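Sequencing of released DNA, tagged with adapters by PCR, gave read counts used as abundance. That DNA was freed when purified furin cut N-terminally bead-bound 8-mer peptides fused to a cDNA oligonucleotide, in 0.01 ml reactions at 1:10 enzyme:substrate in 50 mM HEPES pH 7.5 with CaCl2 and NaCl, lasting 7.5, 15 or 30 min. The cleavage Z-score was the lowess-adjusted log count versus furin-free reactions, scaled by median absolute deviation.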

Chain of furin, P09958 (P09958 whole entry, the tested form may be a part): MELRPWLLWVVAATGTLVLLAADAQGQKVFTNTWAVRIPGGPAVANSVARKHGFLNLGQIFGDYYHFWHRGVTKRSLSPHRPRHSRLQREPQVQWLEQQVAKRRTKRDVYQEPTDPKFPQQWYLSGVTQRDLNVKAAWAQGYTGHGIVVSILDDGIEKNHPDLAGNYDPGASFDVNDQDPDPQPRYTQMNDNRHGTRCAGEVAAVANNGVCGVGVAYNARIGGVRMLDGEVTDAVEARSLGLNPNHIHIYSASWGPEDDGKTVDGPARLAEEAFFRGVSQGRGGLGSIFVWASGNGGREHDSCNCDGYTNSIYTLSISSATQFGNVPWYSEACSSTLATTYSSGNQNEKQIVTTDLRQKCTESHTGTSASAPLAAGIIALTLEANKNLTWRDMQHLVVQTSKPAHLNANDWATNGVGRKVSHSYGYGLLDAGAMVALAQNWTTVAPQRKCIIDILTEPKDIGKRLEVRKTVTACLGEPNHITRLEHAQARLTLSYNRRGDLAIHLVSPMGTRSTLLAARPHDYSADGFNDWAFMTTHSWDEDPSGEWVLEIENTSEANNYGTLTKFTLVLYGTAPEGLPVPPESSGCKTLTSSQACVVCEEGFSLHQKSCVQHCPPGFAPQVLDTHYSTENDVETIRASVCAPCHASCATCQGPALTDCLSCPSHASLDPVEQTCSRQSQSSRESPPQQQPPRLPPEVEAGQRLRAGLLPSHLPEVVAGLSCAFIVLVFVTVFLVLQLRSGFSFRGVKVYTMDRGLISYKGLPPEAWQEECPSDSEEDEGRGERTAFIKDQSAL

Regarding CASHITAEAAAGNASASA [HC1250], the “furin cleavage Z-score” value is -0.151 (inactive) (7.5 min), -1.71 (inactive) (15 min) and -1.91 (inactive) (30 min).

On to CADNVTPIDTAGNASASA [HC1435], for which the “furin cleavage Z-score” value (7.5 min) was -0.0484 (inactive), the “furin cleavage Z-score” value (15 min) was -0.00567 (inactive) and the “furin cleavage Z-score” value (30 min) is -0.908 (inactive).

In the case of CAIASWAIKWAGNASASA [HC515], the “furin cleavage Z-score” value (7.5 min) was -0.183 (inactive), the “furin cleavage Z-score” value (15 min) is 0.294 (inactive) and the “furin cleavage Z-score” value (30 min) is -1.7 (inactive).

In the case of CALIHLHQNIAGNASASA [HC505], the “furin cleavage Z-score” value runs as follows: (7.5 min) 0.141 (inactive); (15 min) -1.53 (inactive); (30 min) 0.884 (inactive).

With CAVHCCSMSYAGNASASA [HC2015], the “furin cleavage Z-score” value (7.5 min) was 0.313 (inactive), the “furin cleavage Z-score” value (15 min) is -1.84 (inactive) and the “furin cleavage Z-score” value (30 min) is 0.688 (inactive).

On to CAPQLPGIPFAGNASASA [HC1161], for which the “furin cleavage Z-score” value (7.5 min) was -0.711 (inactive), the “furin cleavage Z-score” value (15 min) is -1.22 (inactive) and the “furin cleavage Z-score” value (30 min) is 0.14 (inactive).

In the case of CATNPCSGSWAGNASASA [HC1861], the “furin cleavage Z-score” value by setting is: (7.5 min) -0.962 (inactive); (15 min) -0.755 (inactive); (30 min) -0.828 (inactive).

Turning to CAEEVTSTWVAGNASASA [HC2172], the “furin cleavage Z-score” value (7.5 min) was -0.33 (inactive), the “furin cleavage Z-score” value (15 min) is 0.0818 (inactive) and the “furin cleavage Z-score” value (30 min) was 0.598 (inactive).

For the sequence CAKKMRNKRNAGNASASA [FS-42], the “furin cleavage Z-score” value (7.5 min) was 10.5 (active), the “furin cleavage Z-score” value (15 min) was 10.9 (active) and the “furin cleavage Z-score” value (30 min) was 9.3 (active).

With CAKTLRTKRNAGNASASA [FS-1352], the “furin cleavage Z-score” value (7.5 min) is 9.31 (active), the “furin cleavage Z-score” value (15 min) was 8.38 (active) and the “furin cleavage Z-score” value (30 min) was 6.89 (active).

CASTPCSAWLAGNASASA [HC2548]: the “furin cleavage Z-score” value (7.5 min) is -0.0997 (inactive), the “furin cleavage Z-score” value (15 min) is -0.849 (inactive) and the “furin cleavage Z-score” value (30 min) is -0.533 (inactive).

Consider CADREVPCHRAGNASASA [HC2431], for which the “furin cleavage Z-score” value is 0.898 (inactive) (7.5 min), 1.78 (15 min) and 1.29 (30 min).
